An excerpt weighted towards active compounds, which were near 4.4% of everything screened.
HPGD block = qHTS Assay for Inhibitors of HPGD (15-Hydroxyprostaglandin Dehydrogenase); 15-hydroxyprostaglandin dehydrogenase [NAD(+)] (Homo sapiens), P15428; purified HPGD, NADH fluorescence kinetic, PGE2 substrate; Potency, µM, without a hit: at the top dose activity change, negative = inhibition, actives largely listed as inhibitors; 150,000 tested, 4.3% active; active means well fitted inhibition curve with a large enough effect, not every such curve was filed as active; inconclusive means small, poorly fitted or top-dose-only effect, or another doubt; inactive means no such curve, though single readings can be large or run the other way
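NADH formation kinetics: reaction with 30 uM PGE2 and 1 mM NAD+ (final), 20 nM enzyme, Tris-HCl pH 8 with Tween 20, after 15 min compound preincubation at room temperature. Fluorescence change, last versus first of five reads.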
ALOX12 inhib = qHTS Assay for Inhibitors of 12-hLO (12-human lipoxygenase) | Polyunsaturated fatty acid lipoxygenase ALOX12 (Homo sapiens), P18054 | purified 12-hLO, xylenol orange hydroperoxide absorbance | Potency, µM (titrated, usually from 57.1 µM), inactives show at the highest dose activity change, negative = inhibition, actives largely listed as inhibitors | 150,000 tested, 0.12% active; further: nearly all actives have a fitted effect of over 55% in size
Target sequence (P18054 whole entry, looked up): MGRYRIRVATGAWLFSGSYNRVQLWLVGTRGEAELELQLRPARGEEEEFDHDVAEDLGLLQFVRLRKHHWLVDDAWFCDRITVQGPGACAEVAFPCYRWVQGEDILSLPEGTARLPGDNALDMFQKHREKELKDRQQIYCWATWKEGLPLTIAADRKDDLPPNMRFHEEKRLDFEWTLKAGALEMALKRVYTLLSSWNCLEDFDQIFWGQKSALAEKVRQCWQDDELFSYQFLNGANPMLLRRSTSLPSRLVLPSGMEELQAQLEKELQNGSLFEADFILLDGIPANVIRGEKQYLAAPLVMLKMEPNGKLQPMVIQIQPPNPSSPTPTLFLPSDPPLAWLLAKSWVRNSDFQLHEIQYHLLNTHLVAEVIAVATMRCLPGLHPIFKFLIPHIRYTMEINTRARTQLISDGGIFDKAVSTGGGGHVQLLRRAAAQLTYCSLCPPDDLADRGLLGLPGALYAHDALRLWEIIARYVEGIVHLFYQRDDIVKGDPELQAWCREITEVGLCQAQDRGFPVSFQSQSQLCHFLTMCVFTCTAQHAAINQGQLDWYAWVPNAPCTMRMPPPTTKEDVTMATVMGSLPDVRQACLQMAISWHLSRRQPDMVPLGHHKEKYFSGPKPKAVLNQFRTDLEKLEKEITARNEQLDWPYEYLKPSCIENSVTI
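Purified human 12hLO (150 nM final) was preincubated with compounds for 15 min at room temperature in 25 mM Hepes pH 7.0, 0.01% Triton X-100, then reacted with 40 uM arachidonic acid for 30 min. Hydroperoxide was detected with ferrous iron/xylenol orange.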
p53ts 32C kill = qHTS Screen for Compounds that Selectively Target Cancer Cells with p53 Mutations: Cytotoxicity of p53ts Cells at the Permissive Temperature | H1299-p53A138V at 32C, ATP luminescence viability, 24 h | Potency, µM (titrated, usually from 46.1 µM), inactives show at the highest dose activity change, negative = cytotoxicity, hits mostly cytotoxic | 130,000 tested, 0.93% active;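 further: 0% = DMSO and -100% = full killing by reference compound; nearly all actives have a fitted effect of over 55% in size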
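H1299-p53 A138V cells (temperature-sensitive p53) exposed 24 h to up to 46 uM compound at 32C, where p53 is wild-type in conformation. Viability read as ATP luminescence and normalised to DMSO and 100 uM tamoxifen. AC50 fitted with the Hill equation.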
p53ts 39C kill = qHTS Screen for Compounds that Selectively Target Cancer Cells with p53 Mutations: Cytotoxicity of p53ts Cells at the Nonpermissive Temperature. H1299-p53A138V viability at 39C, ATP luminescence, 24 h. Potency, µM (doses to about 46.1 µM), for inactives: top-dose activity change, negative = cell killing, actives largely listed as cytotoxic. 130,000 tested, 1.5% active. AID 902, 2007; further: nearly all actives have a fitted effect of over 55% in size
An asterisk follows results filed as active; ? = inconclusive; nt = not tested or not shown; [ ] = another dose, or the depositor's remark. Unless noted, the call rests on the fitted dose curve; in most records, active means well fitted curve in the direction sought with a large enough effect; inconclusive means small, poorly fitted or top-dose-only effect, or another doubt; inactive means no such curve, though single readings can be large; an effect the other way counts as inactive or inconclusive. Unless noted, on the % scale 0 is the no-effect control and ±100 the full control effect; potency means the concentration at half of the fitted maximal effect.

SMILES	HPGD block	ALOX12 inhib	p53ts 32C kill	p53ts 39C kill
O=C(O)CCC(=O)N1CCc2cc(S(=O)(=O)Nc3ccc4c(c3)OCCO4)ccc21	25µM*	1%	-3%	7%
COc1cccc(NC(=O)Cn2c(=O)n(-c3ccc(CC(=O)NCC4CCCO4)cc3)c(=O)c3ccccc32)c1 (stereo not drawn)	nt	nt	11%	20%
CCCOC(=O)c1ccc(NC(=O)c2ccoc2C)cc1	32µM*	7%	-7%	-3%
O=C(CSc1nc2ccccc2nc1SCC(=O)N1CCOCC1)N1CCOCC1	-20%	2%	6%	19%
O=S(=O)(NC1CCCCC1)c1cccc(-c2nnc(-c3ccccc3)o2)c1	18µM*	-8%	-1%	22%
Cc1cc(C)c(NC(=O)Cn2c(=O)n(CC3CCCO3)c(=O)c3ccccc32)c(C)c1 (stereo not drawn)	nt	nt	8%	11%
CC(=O)N1CCCC1c1nc2ccccc2n1Cc1c(F)cccc1Cl (stereo not drawn)	nt	nt	-8%	-15%
Cc1c(N=c2c(=O)c3ccccc3c2=O)c(=O)n(-c2ccccc2)n1C	nt	nt	10µM*	13µM*
CCc1ccc(C(=O)NN(C(=O)c2ccc(CC)cc2)C(C)(C)C)cc1	25µM*	0%	nt	nt
O=c1c(-c2cccs2)nc2cncnc2n1Cc1ccccc1	nt	nt	-3%	-4%
CCN1CCN(CCCNC(=O)Cn2c(-c3cccs3)cc3cc(Cl)ccc32)CC1	nt	nt	-7%	nt
CC(C)c1ccc(NC(=O)c2csnn2)cc1	?	1%	13µM*	16µM*
Cn1cccc1C(=O)N1CCC[C@@]2(CCN(C(c3ccccc3)c3ccccc3)C2)C1	-3%	-6%	-3%	-5%
COc1ccc(OC(=O)c2cc(-c3ccc4c(c3)OCCO4)on2)cc1	nt	nt	13µM*	13µM*
Cc1cc(C=C2C(=O)c3ccccc3C2=O)c(C)n1-c1ccccc1	-17%	-15%	nt	nt
Cc1cc(SCC(=O)N/N=C/c2ccc(O)c(O)c2)c(C)cc1Br	2.8µM*	?	nt	nt
O=C1Cc2ccccc2Sc2ccccc21	?	-8%	nt	nt
COC(=O)c1ccccc1NC(=O)c1noc2c1CSc1ccccc1-2	nt	nt	2%	-12%
Cc1nnc(-c2cnn(-c3ccccc3)c2N)n1Cc1ccncc1	-7%	6%	nt	nt
O=S(=O)(NCc1nc2cccnc2n1Cc1ccc(F)cc1)c1ccc(Cl)s1	nt	nt	11%	?
N#CCCN1CCN(C(=S)c2ccc(-c3cccc(Cl)c3)o2)CC1	28µM*	-19%	9%	-2%
Cc1ccc(OCCOc2ccc(Cl)cc2Cl)c([N+](=O)[O-])n1	32µM*	1%	nt	nt
Cc1ccc(C)c(CN2CCC(CNC(=O)c3cc4ccc5cccnc5c4[nH]3)CC2)c1	nt	nt	-2%	-17%
CC1(C)CC(=O)c2cc(-c3nc(-c4ccc(Cl)cc4)cs3)c(=O)n(-c3ccc(Cl)cc3)c2C1	nt	nt	8%	6%
Cc1oc(-c2ccc(C(=O)NCCN(C)C)cc2)nc1CS(=O)(=O)c1ccccc1	nt	nt	-2%	5%
SMILES	HPGD block	ALOX12 inhib	p53ts 32C kill	p53ts 39C kill
COc1cccc(CNC(=O)CCNS(=O)(=O)c2ccc3c(c2)CCCC(=O)N3)c1	nt	nt	-3%	9%
Cc1oc(-c2nc3ccccc3n2C)cc1C(=O)c1ccccc1	35µM*	-2%	5µM*	4µM*
CC(C)Oc1ccc(CNC(=O)c2cccc(NC(=O)c3nsc4ccccc34)c2)cc1	nt	nt	-25%	-30%
Cc1ccc(C(=O)CSc2nnc(-c3ccco3)n2Cc2ccccc2)cc1	-20%	-8%	19%	-6%
CCCN(CCC)CC(O)Cn1cc(/C=C/C(=O)c2ccc(Br)cc2)c2ccccc21 (stereo not drawn)	nt	nt	-21%	7.9µM*
CCc1ccc2oc(-c3cc(N)ccc3O)nc2c1	-16%	-14%	13µM*	13µM*
COc1cc(OC)c(NC(=O)c2ccc3nc(C(C)C)oc3c2)cc1Cl	nt	nt	5%	-13%
CCSc1nnc(NC(=O)c2cccc(S(=O)(=O)N(C)c3ccc(C)cc3)c2)s1	-28%	1%	nt	nt
CC1CCN(C(=S)c2ccc([N+](=O)[O-])cc2)CC1	22µM*	-5%	nt	1%
CSc1cccc(NC(=O)Cn2cccc2)c1	14µM*	-1%	-13%	2%
